In assay [1] the target is Luciferin 4-monooxygenase (Photinus pyralis) (UniProt P08659). In words: qHTS assay to identify small molecule inhibitors of firefly luciferase (AID 1224835). Also: nearly all actives have a fitted effect of over 25% in size. Also: potency is read from the fitted curve at half-maximal effect. The essentials:
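Inhibition of purified Photinus luciferase is measured by luminescence. Substrate levels (D-luciferin, ATP) sit at their KM values. Each compound is tested in a concentration series.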

The nature of assay [2]: qHTS assay to identify small molecule agonists of the constitutive androstane receptor (CAR) signaling pathway - cell viability counter screen (AID 1224836). Also: series mostly up to about 92 µM; nearly all actives have a fitted effect of over 45% in size. The essentials:
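Counter screen multiplexed with the CAR reporter readout: HepG2 cells co-transfected with hCAR and the CYP2B6-2.2kb construct receive a 15-concentration compound series and 0.75 uM PK11195 (final), then CellTiter-Fluor fluorescence is read after 23 h.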

The target of assay [3] is Nuclear receptor subfamily 1 group I member 3 (Homo sapiens) (UniProt Q14994). As to the kind of experiment: qHTS assay to identify small molecule antagonists of the constitutive androstane receptor (CAR) signaling pathway (AID 1224838). Also: nearly all actives have a fitted effect of over 40% in size. The essentials: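 HepG2 cells stably co-transfected with hCAR and a CYP2B6-2.2kb luciferase reporter were seeded 4 h before compound addition at 15 concentrations. Cells were stimulated with 50 nM CITCO (final) for 24 h at 37 C; luciferase luminescence was then read.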
Chain of Nuclear receptor subfamily 1 group I member 3 (Homo sapiens) (Q14994 whole entry, looked up): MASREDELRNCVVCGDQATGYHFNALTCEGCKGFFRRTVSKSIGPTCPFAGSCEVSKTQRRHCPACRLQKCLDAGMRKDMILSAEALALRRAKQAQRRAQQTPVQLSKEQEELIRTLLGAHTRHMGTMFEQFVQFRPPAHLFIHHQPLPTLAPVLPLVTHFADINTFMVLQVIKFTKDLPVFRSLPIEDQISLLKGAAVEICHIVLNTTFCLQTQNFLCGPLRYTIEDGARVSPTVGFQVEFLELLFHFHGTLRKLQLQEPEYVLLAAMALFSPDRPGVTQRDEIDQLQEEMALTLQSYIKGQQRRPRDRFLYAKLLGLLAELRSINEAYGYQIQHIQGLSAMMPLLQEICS

Assay [4] is described as follows: qHTS assay to identify small molecule antagonists of the estrogen related receptor signaling pathway with the pleiotropic PPARgamma coactivator (PGC) from Tox21 10K library - cell viability counter screen (AID 1224840; active = well fitted cell-killing curve with a large enough effect in the repeat runs, not every such curve was filed as active; also: nearly all actives have a fitted effect of over 40% in size). The method in brief:
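PGC/ERR cells were seeded at 2,000 cells/well and left 6 hours at 37 C/5% CO2 before pin-tool addition of compounds in DMSO. After 17.5 hours at 37 C, CellTiter-Fluor was added and fluorescence read 30 minutes later.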

Assay [5] has as its target Thyrotropin receptor (Homo sapiens) (UniProt P16473). In words: qHTS assay to identify small molecule agonists of the thyroid stimulating hormone receptor (TSHR) signaling pathway (AID 1224843; calls by dose curve; also: nearly all actives have a fitted effect of over 45% in size). The method in brief: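 Screening of the Tox21 10K collection used HEK293 cells engineered with TSHR at 800 cells per well. After a 30-min room-temperature compound exposure, HTRF cAMP reagents were added and fluorescence recorded 1 h later.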

A short description of assay [6]: qHTS assay to identify small molecule agonists of the hypoxia (HIF-1) signaling pathway - cell viability counter screen (AID 1224844; calls by dose curve; also: nearly all actives have a fitted effect of over 50% in size). The essentials: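 HRE-bla ME-180 cells in medium with 0.5% dialyzed FBS were preincubated 5 hrs at 37C, exposed to compounds for 17 hrs, then viability was read as CellTiter-Glo luminescence after 30 min at room temperature, in the reporter wells.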
(In general: In qHTS, concentration-response curves come from the screen itself.)

Assay [7] in a line: qHTS assay to identify small molecule agonists of H2AX (AID 1224845; active = well fitted activation curve with a large enough effect in the signal ratio in the repeat runs, not every such curve was filed as active; the % refers to the signal ratio; also: potency is read from the fitted curve at half-maximal effect). The essentials: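 Phospho-H2AX Ser139 measured by HTRF (ex 320 nm; em 665 and 620 nm) after 24 hr antibody incubation. Compounds, 15 concentrations, 0.76% DMSO, were applied to CHO-K1 cells for 3hr at 37C before lysis.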
Assay [8] is described as follows: qHTS assay to identify small molecule agonists of the hypoxia (HIF-1) signaling pathway (AID 1224846; active = well fitted activation curve with a large enough effect in the signal ratio in the repeat runs, not every such curve was filed as active; the % refers to the signal ratio). The method in brief: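 HRE-bla ME-180 cells (beta-lactamase reporter under hypoxia response element) were plated at 2,000 cells/well in medium with 0.5% dialyzed FBS, rested 5 hrs, then given compounds in DMSO for 17 hrs at 37C, 5% CO2. Reporter induction was read with CCF4-AM FRET substrate.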

Assay [9] is described as follows: qHTS assay to identify small molecule agonists of H2AX - cell viability counter screen (AID 1224847; calls by dose curve; also: top concentration of the series differs between compounds; nearly all actives have a fitted effect of over 30% in size). The method in brief:
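We seed wild-type CHO-K1 cells overnight, treat them for 3 hr at 37C with compounds in 15-concentration series, and quantify remaining viability by CellTiter-Glo luminescence.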

Assay [10] can be described thus: qHTS RealTime-Glo MT Cell Viability Assay in HepG2 cells - 24 hour (AID 1224867). Also: nearly all actives have a fitted effect of over 50% in size. The method in brief:
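qHTS, HepG2, 600 cells/well, RealTime-Glo (NanoLuc + prosubstrate) added with cells; 5 h preincubation; DMSO compound addition; 37 C; luminescence at 0/8/16/24/32/40 h.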

The nature of assay [11]: qHTS RealTime-Glo MT Cell Viability Assay in HEK293 cells - 32 hour (AID 1224868). Also: nearly all actives have a fitted effect of over 50% in size. Also: potency is read from the fitted curve at half-maximal effect. The essentials:
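Assay medium contained NanoLuc luciferase plus cell-permeant prosubstrate, added with HEK293 cells at 600 cells/well. After 5 h at 37 C/5% CO2 compounds were added; plates stayed at 37 C for 40 h with serial luminescence reads.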

The nature of assay [12]: A CellTox Green Cytotoxicity Assay to monitor cytotoxicity in HEK293 cells - 0 hour (AID 1224869). Also: nearly all actives have a fitted effect of over 50% in size. The method in brief:
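HEK293 cells premixed with CellTox Green dye were seeded at 600 cells/well and left 5 h at 37 C/5% CO2 before pin transfer of 23 nL compound in DMSO. Fluorescence from dye bound to dead-cell DNA was read during 40 h treatment.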

The nature of assay [13]: qHTS RealTime-Glo MT Cell Viability Assay in HepG2 cells - 40 hour (AID 1224870). Also: nearly all actives have a fitted effect of over 50% in size. Also: potency is read from the fitted curve at half-maximal effect. The method in brief: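 Real-time viability: cells seeded at 600 per well together with NanoLuc and cell-permeant prosubstrate, compounds added after 5 h incubation. Luminescence tracked at 0, 8, 16, 24, 32 and 40 h of exposure.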
For assay [14], the target named is Nuclear receptor subfamily 1 group I member 3 (Homo sapiens) (UniProt Q14994). In words: qHTS assay to identify small molecule agonists of the constitutive androstane receptor (CAR) signaling pathway (AID 1224839). Also: nearly all actives have a fitted effect of over 15% in size. Also: potency is read from the fitted curve at half-maximal effect. As to activation: series mostly up to about 92 µM. The method in brief:
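A 15-concentration quantitative screen uses HepG2 cells co-transfected stably with human CAR and CYP2B6-2.2kb reporter. Treatment lasts 24 h with 0.75 uM PK11195 final present; ONE-Glo luminescence is the signal.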

Assay [15] is described as follows: qHTS assay to identify small molecule agonists of the estrogen related receptor signaling pathway with the pleiotropic PPARgamma coactivator (PGC) from Tox21 10K library (AID 1224842). Also: nearly all actives have a fitted effect of over 15% in size. The essentials: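 Luminescence from One-Glo (30 min, room temperature) measured after PGC/ERR cells had 18 h at 37 C with pinned compound (23 nL in DMSO). Cells had been seeded at 2,000 per well and pre-incubated 6 h.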

Assay [16] can be described thus: qHTS assay to identify small molecule antagonists of the estrogen related receptor (ERR) signaling pathway from Tox21 library (AID 1224848). Also: nearly all actives have a fitted effect of over 50% in size. Also: potency is read from the fitted curve at half-maximal effect. The essentials: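 Antagonist-mode screen of the Tox21 10K library in an NTP-provided ERR reporter cell line; 18 h compound exposure at 37 C, luminescence measured with ONE-Glo.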
Assay [17] is described as follows: qHTS assay to identify small molecule agonists of the estrogen related receptor (ERR) signaling pathway from Tox21 library (AID 1224849; calls by dose curve; also: nearly all actives have a fitted effect of over 15% in size). The method in brief: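 ERR reporter cell line (NTP) seeded, rested 6 h at 37 C/5% CO2, then pinned with Tox21 compounds in DMSO. After 18 h at 37 C, ONE-Glo luciferase luminescence was read following 30 min at room temperature.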

A short description of assay [18]: qHTS assay to identify small molecule antagonists of the constitutive androstane receptor (CAR) signaling pathway - cell viability counter screen (AID 1224837). Also: series mostly up to about 92 µM; nearly all actives have a fitted effect of over 45% in size. The essentials: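 HepG2 cells stably expressing hCAR and a CYP2B6-2.2kb reporter were plated and pre-incubated 4 hr at 37 C/5% CO2, then given compounds at 15 concentrations plus 50 nM CITCO (final). After 23 hr, viability was read by CellTiter-Fluor fluorescence.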

The nature of assay [19]: qHTS assay to identify small molecule antagonists of the estrogen related receptor signaling pathway with the pleiotropic PPARgamma coactivator (PGC) from Tox21 10K library (AID 1224841; call rule not given here; also: potency is read from the fitted curve at half-maximal effect). The essentials:
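PGC/ERR reporter cells were seeded at 2,000 cells/well and held 6 hours at 37 C/5% CO2 before pin-tool addition of compounds in DMSO. After 18 hours at 37 C, One-Glo was added and luminescence read after 30 minutes at room temperature.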

Unmarked numbers belong to inactive results. Inconclusive results are not listed. Active and inactive are the calls of the source. Unless noted, calls follow the shape of the dose curve; as a rule, active = well fitted curve in the direction sought with a large enough effect in the repeat runs; inconclusive = weak or mixed curves; inactive = no such curve, though single readings can be large; an effect the other way counts as inactive or inconclusive.

Chain of Luciferin 4-monooxygenase (Photinus pyralis) (P08659 whole entry, looked up): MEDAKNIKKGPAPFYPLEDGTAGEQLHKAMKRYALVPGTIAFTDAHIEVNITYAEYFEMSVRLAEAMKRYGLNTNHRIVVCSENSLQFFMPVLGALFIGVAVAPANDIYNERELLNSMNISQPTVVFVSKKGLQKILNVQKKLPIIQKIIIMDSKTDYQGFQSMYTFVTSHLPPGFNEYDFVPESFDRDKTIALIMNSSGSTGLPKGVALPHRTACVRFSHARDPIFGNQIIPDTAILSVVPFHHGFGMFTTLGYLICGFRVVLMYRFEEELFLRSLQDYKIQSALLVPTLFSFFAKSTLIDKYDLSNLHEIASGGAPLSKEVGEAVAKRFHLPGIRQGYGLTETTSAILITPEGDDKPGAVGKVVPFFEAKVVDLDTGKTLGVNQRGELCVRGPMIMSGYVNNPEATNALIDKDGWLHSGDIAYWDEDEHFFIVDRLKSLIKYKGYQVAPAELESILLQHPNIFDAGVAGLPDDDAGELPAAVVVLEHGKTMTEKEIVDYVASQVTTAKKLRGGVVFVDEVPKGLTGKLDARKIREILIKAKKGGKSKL
Chain of Thyrotropin receptor (Homo sapiens) (P16473 whole entry, looked up): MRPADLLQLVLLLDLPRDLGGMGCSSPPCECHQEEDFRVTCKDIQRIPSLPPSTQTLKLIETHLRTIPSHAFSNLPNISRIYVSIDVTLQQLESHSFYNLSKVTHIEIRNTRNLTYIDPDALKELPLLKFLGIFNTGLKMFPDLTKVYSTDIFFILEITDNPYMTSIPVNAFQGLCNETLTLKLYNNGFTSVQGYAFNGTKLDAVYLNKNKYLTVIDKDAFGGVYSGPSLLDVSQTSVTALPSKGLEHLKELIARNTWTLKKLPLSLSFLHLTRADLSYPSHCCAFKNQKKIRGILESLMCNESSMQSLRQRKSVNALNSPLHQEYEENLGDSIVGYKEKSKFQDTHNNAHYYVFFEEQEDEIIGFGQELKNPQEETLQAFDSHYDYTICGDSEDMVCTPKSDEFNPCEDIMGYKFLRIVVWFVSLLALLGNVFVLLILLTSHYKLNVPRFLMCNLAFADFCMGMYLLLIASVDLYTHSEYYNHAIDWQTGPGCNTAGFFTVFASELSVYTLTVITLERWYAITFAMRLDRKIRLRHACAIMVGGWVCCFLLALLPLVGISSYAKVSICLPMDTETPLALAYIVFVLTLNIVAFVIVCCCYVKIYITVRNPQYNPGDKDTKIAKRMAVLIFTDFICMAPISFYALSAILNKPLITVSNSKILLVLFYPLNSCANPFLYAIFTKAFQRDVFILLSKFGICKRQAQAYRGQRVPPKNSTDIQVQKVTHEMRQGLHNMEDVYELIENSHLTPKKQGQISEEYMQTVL

In the case of `CCCCCCCCCCCCSC`, the Potency entry in assay [1], in [3], in [5], in assay [6], in assay [7] and in [11] was “inactive” each time. Moreover, the Potency result in assay [13] was “inactive”. Also, the outcome in assay [2], in [4], in [8], in [9], in [10] and in assay [12] was inactive.
Consider `COc1ccc2cc1Oc1cc3c(cc1OC)CC[N+](C)(C)[C@H]3Cc1ccc(cc1)Oc1c(OC)c(OC)cc3c1[C@@H](C2)[N+](C)(C)CC3`, for which the Potency entry in assay [1], in assay [3], in assay [14], in assay [15], in assay [5] and in assay [6] was “inactive” in each case. The Potency entry in [7], in assay [16] and in [11] was “inactive” throughout. Moreover, the call in assay [2], in assay [4], in assay [8], in assay [9], in [17] and in assay [12] was inactive. Also, the Potency in assay [13] is 16.9 µM (active).
Regarding `COc1cc2c(cc1OC)-c1cc3ccc(OC)c(OC)c3c[n+]1CC2`, the Potency entry in assay [1], in assay [15] and in assay [13] was “inactive” in each case. In addition, the molecule was called inactive in assay [2], in [18], in [9], in [17], in assay [10] and in assay [12]. The Potency in [19] was 34.7 µM (active); in [16], 24.6 µM (active); in assay [11], 49.4 µM (active).
Regarding `CN(C)C(=O)Oc1cccc([N+](C)(C)C)c1`, the Potency entry in assay [1], in assay [3], in [14], in assay [5], in assay [6] and in assay [7] was “inactive” each time. The Potency entry in [11] and in assay [13] was “inactive” each time. Besides, the call in [2], in assay [18], in assay [4], in assay [9], in assay [10] and in assay [12] was inactive.
As for `CCOc1ccc2nc(S(N)(=O)=O)sc2c1`, the Potency in assay [1] is 34.7 µM (active); in assay [14], 7.5 µM (active). Further, the call in assay [2], in assay [18], in [4], in assay [8], in [9] and in assay [10] was inactive. Moreover, the call in [12] was inactive. Further, the Potency entry in assay [3], in assay [5], in assay [6], in [11] and in [13] was “inactive” throughout.
`c1coc(CNc2ncnc3nc[nH]c23)c1`: the Potency result in assay [1], in [5], in [6], in assay [7], in assay [11] and in assay [13] was “inactive” each time. Moreover, the call in assay [4], in assay [8], in assay [9], in assay [10] and in [12] was inactive.
In the case of `Cc1nc2ccc(CN(C)c3ccc(C(=O)N[C@@H](CCC(=O)O)C(=O)O)s3)cc2c(=O)[nH]1`, the Potency result in [1], in assay [3], in [14], in assay [5], in [6] and in [11] was “inactive” throughout. Also, in assay [13], the Potency result is “inactive”. The molecule was classed as inactive in assay [2], in assay [18], in assay [4], in [8], in assay [9] and in [10]. The result in [12] was inactive. In assay [7], the Potency is 0.619 µM (active).
Turning to `CCC1C(=O)OCC1Cc1cncn1C` (centres undefined), the Potency entry in assay [1], in assay [5], in assay [6], in assay [7], in [11] and in [13] was “inactive” in each case. Besides, the call in assay [2], in assay [18], in assay [9], in assay [10] and in assay [12] was inactive.
In the case of `C[N+]12CCC(CC1)C(OC(=O)C(O)(c1ccccc1)c1ccccc1)C2` (centres undefined), the Potency result in [1], in assay [3], in assay [14], in assay [15], in assay [5] and in assay [16] was “inactive” each time. Besides, the Potency result in [11] and in [13] was “inactive” each time. Also, the molecule was called inactive in assay [2], in [18], in [4], in [9], in assay [17] and in assay [10]. The call in assay [12] was inactive.
As to `COC(=O)C1=C(C)NC(C)=C(C(=O)OC(C)C)C1c1cccc2nonc12` (centres undefined), the Potency result in [1], in assay [3], in assay [19], in [15], in assay [6] and in assay [7] was “inactive” throughout. Further, the call in assay [2], in [18], in assay [4], in [9], in [17] and in [12] was inactive. For the same molecule, in [11], the Potency is 19 µM (active).

(Values after PubChem BioAssay (Tox21).)
